# In the supplement of paper PMC9023506:
# Structures can show the parent of a compound that is named as a salt.
# Columns and labels:
# Conditions in all cases: 10 µM; exposure time: 3 h pre-incubation + 3 h imaging
# [1] = test system: Danio rerio larvae (5 dpf); assay: excitability to 1-s acoustic pulses, difference vs DMSO (percentage points (treated minus DMSO)); higher = more of the behaviour than the DMSO vehicle control
# In short: (§1)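 Five-days-post-fertilisation wild-type zebrafish larvae were held in 96-well ProxiPlates and exposed to each library drug at a final 10 µM, diluted 1000× from DMSO stocks into egg water, with 48 larvae per drug. Exposure lasted 3 h before and 3 h during imaging at 28.5 °C, with images taken every 6 s across a 3-h program of rest, moving coloured lines and acoustic pulses. An ImageJ macro scored movement and upper-half location, and each behaviour score is the treated-group mean minus the vehicle-group mean, expressed in percentage points.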
# [2] = test system: Danio rerio larvae (5 dpf); assay: optomotor response to fast red moving lines, difference vs DMSO (percentage points (treated minus DMSO)); higher = more of the behaviour than the DMSO vehicle control
# In short: as §1
# [3] = test system: Danio rerio larvae (5 dpf); assay: habituation to 1-s acoustic pulses, difference vs DMSO (percentage points (treated minus DMSO)); higher = more of the behaviour than the DMSO vehicle control
# In short: as §1
# [4] = test system: Danio rerio larvae (5 dpf); assay: startle response to 20-s acoustic pulses, difference vs DMSO (percentage points (treated minus DMSO)); higher = more of the behaviour than the DMSO vehicle control
# In short: as §1
# [5] = test system: Danio rerio larvae (5 dpf); assay: activity during period 15 (no stimuli), difference vs DMSO (percentage points (treated minus DMSO)); higher = more of the behaviour than the DMSO vehicle control
# In short: as §1
structure (smiles),measurement,setting,value
CC(C)(C(=O)O)c1ccc(C(O)CCCN2CCC(C(O)(c3ccccc3)c3ccccc3)CC2)cc1 (configuration not stated) [Fexofenadine hydrochloride],excitability to 1-s acoustic pulses,[1],-6.48
same,optomotor response,[2],-0.251
C#C[C@]1(O)CC[C@H]2[C@@H]3CCC4=CC(=O)CC[C@@H]4[C@H]3CC[C@@]21CC [Levonorgestrel],habituation to 1-s acoustic pulses,[3],-7.34
same,excitability to 1-s acoustic pulses,[1],1.14
same,optomotor response,[2],9.62
CCCC1O[C@@H]2C[C@H]3[C@@H]4CCC5=CC(=O)C=C[C@]5(C)[C@H]4[C@@H](O)C[C@]3(C)[C@]2(C(=O)CO)O1 (some centres not stated) [Budesonide],startle response to 20-s acoustic pulses,[4],-5.65
CC1CNc2c(cccc2S(=O)(=O)N[C@@H](CCCNC(=N)N)C(=O)N2CC[C@@H](C)C[C@@H]2C(=O)O)C1 (some centres not stated) [Argatroban],excitability to 1-s acoustic pulses,[1],0.477
NS(=O)(=O)Cc1noc2ccccc12 [Zonisamide],excitability to 1-s acoustic pulses,[1],2.79
same,activity during period 15,[5],-7.11
same,startle response to 20-s acoustic pulses,[4],8.21
CC(C)c1nc(N(C)S(C)(=O)=O)nc(-c2ccc(F)cc2)c1/C=C/[C@@H](O)C[C@@H](O)CC(=O)O [Rosuvastatin calcium],habituation to 1-s acoustic pulses,[3],0.315
same,optomotor response,[2],11.1
CC[C@H](C)C(=O)O[C@H]1C[C@@H](C)C=C2C=C[C@H](C)[C@H](CC[C@@H]3C[C@@H](O)CC(=O)O3)[C@H]21 [Lovastatin],startle response to 20-s acoustic pulses,[4],-0.839
same,optomotor response,[2],-4.95
Cc1cccc(CN2CCN(C(c3ccccc3)c3ccc(Cl)cc3)CC2)c1 (configuration not stated) [Meclizine dihydrochloride],optomotor response,[2],-10.8
CCN(CC)CCNC(=O)c1c(C)[nH]c(/C=C2\C(=O)Nc3ccc(F)cc32)c1C [Sunitinib malate],habituation to 1-s acoustic pulses,[3],4.25
same,startle response to 20-s acoustic pulses,[4],-2.32
CC[C@H]1OC(=O)[C@H](C)[C@@H](O[C@H]2C[C@@](C)(OC)[C@@H](O)[C@H](C)O2)[C@H](C)[C@@H](O[C@@H]2O[C@H](C)C[C@H](N(C)C)[C@H]2O)[C@](C)(O)C[C@@H](C)CN(C)[C@H](C)[C@@H](O)[C@]1(C)O [Azithromycin],startle response to 20-s acoustic pulses,[4],2.64
same,optomotor response,[2],-9.96
CC(=O)Nc1ccc(O)cc1 [Acetaminophen],excitability to 1-s acoustic pulses,[1],-2.54
O=C(Nc1c(Cl)cncc1Cl)c1ccc(OC(F)F)c(OCC2CC2)c1 [Roflumilast],activity during period 15,[5],-9.33
COc1cc2ncnc(Nc3ccc(F)c(Cl)c3)c2cc1OCCCN1CCOCC1 [Iressa],startle response to 20-s acoustic pulses,[4],-2.19
Cc1ccccc1C(=O)Nc1ccc(C(=O)N2CCCC(O)c3cc(Cl)ccc32)c(C)c1 (configuration not stated) [Tolvaptan],habituation to 1-s acoustic pulses,[3],1.17
same,activity during period 15,[5],-8.09
same,startle response to 20-s acoustic pulses,[4],3.71
same,optomotor response,[2],2.23
Clc1ccc(COC(Cn2ccnc2)c2ccc(Cl)cc2Cl)c(Cl)c1 (configuration not stated) [Miconazole nitrate],optomotor response,[2],-18.6
